{"source": "PubChem BioAssay AID977610", "origin": "cited, not measured here", "assay": "PubChem AID 977610", "details": "PDB protein-ligand complexes, literature Ki", "note": "Screen size: about 3,600 compounds; about 3,600 (100%) were called active. No cut-off is given here; in the data, nearly all actives have Ki up to about 18000 µM. So high a share suggests a set chosen from earlier hits. Some of the results follow. Numbered stars: 1 amine (or outer) side, 2 acyl side, 3 side chain; on linkers, the order of the positions; unused ones are H or OH. Square brackets hold non-standard residues; d marks the D form. Residues, ends and D or L forms follow the SMILES beside them. Peptide text beside a SMILES is read from it. * marks the point of attachment. Orn(CH(NH2)2) = NC(N)NCCC[C@H](N)C(=O)O; X2 = O=C([C@H]1CCC[C@@H]1N[*:1])[*:2]; X1 = N[C@H]1CNC[C@@H]1C(=O)*; β3hL = CC(C)C[C@H](N)CC(=O)O"}
{"smiles": "Nc1ncnc2c1ncn2[C@@H]1O[C@H](COP(=O)(O)OP(=O)(O)NP(=O)(O)O)[C@@H](O)[C@H]1O", "values": [{"measurement": "Ki", "setting": "protein: Lipid A export ATP-binding/permease protein msbA, PDB entry 3B5Y", "result": "10 µM (active)"}]}
{"smiles": "Nc1ncnc2c1ncn2[C@@H]1O[C@H](COS(=O)(=O)NC(=O)[C@@H](N)CO)[C@@H](O)[C@H]1O", "values": [{"measurement": "Ki", "setting": "protein: Threonine--tRNA ligase, mitochondrial, PDB entry 4eo4", "result": "0.45 µM (active)"}]}
{"smiles": "Nc1ncnc2c1ncn2[C@@H]1O[C@H](CO[P+](O)(O)O[P+](O)(O)N[P+](O)(O)O)[C@@H](O)[C@H]1O", "values": [{"measurement": "Ki", "setting": "protein: ATP-BINDING CASSETTE SUB-FAMILY B MEMBER 10, PDB entry 4ayw", "result": "100 µM (active)"}]}
{"smiles": "Nc1ncnc2c1ncn2[C@@H]1O[C@H](CO[P+](O)(O)O[P+](O)(O)O[P+](O)(O)O)[C@@H](O)[C@H]1O", "values": [{"measurement": "Ki", "setting": "protein: 6-phosphofructokinase isozyme 2, PDB entry 3umo", "result": "129 µM (active)"}, {"measurement": "Ki", "setting": "protein: 6-phosphofructokinase isozyme 2, PDB entry 3ump", "result": "1030 µM (active)"}]}
{"smiles": "Cc1ccc2oc(=O)n(CCCCn3cc(CCCCC[C@@H]4SC[C@@H]5NC(=O)N[C@@H]54)nn3)c2c1", "values": [{"measurement": "Ki", "setting": "protein: Biotin ligase, PDB entry 3v7s", "result": "0.09 µM (active)"}]}
{"smiles": "Nc1ncnc2c1ncn2[C@@H]1O[C@H](CO[P+](O)(O)O)[C@@H](O)[C@H]1O[P+](O)(O)O", "values": [{"measurement": "Ki", "setting": "protein: Aspartate-semialdehyde dehydrogenase ASADH, PDB entry 4r3w", "result": "1000 µM (active)"}]}
{"smiles": "Nc1ncnc2c1ncn2[C@@H]1O[C@H](CO[P+](O)(O)OCC=CCC[C@@H]2SC[C@@H]3NC(=O)N[C@@H]32)[C@@H](O)[C@H]1O", "values": [{"measurement": "Ki", "setting": "protein: Biotin-[acetyl-CoA-carboxylase] ligase, PDB entry 4dq2", "result": "0.03 µM (active)"}]}
{"smiles": "Nc1ncnc2c1ncn2[C@@H]1O[C@H](CO[P+](O)(O)O[P+](O)(O)C[P+](O)(O)O)[C@@H](O)[C@H]1O", "values": [{"measurement": "Ki", "setting": "protein: ATP-BINDING CASSETTE SUB-FAMILY B MEMBER 10, PDB entry 4ayx", "result": "200 µM (active)"}, {"measurement": "Ki", "setting": "protein: ATP-BINDING CASSETTE SUB-FAMILY B MEMBER 10 MITOCHONDRIAL, PDB entry 4ayt", "result": "200 µM (active)"}]}
{"smiles": "O[C@@H]1[C@H](O)[C@@H](CO[P+](O)(O)O)O[C@H]1n1cnc2c(-c3ccc4ccccc4c3)ncnc21", "values": [{"measurement": "Ki", "setting": "protein: 2'-deoxynucleoside 5'-phosphate N-hydrolase 1 DNPH1, PDB entry 4p5e", "result": "2.8 µM (active)"}, {"measurement": "Ki", "setting": "protein: 2'-deoxynucleoside 5'-phosphate N-hydrolase 1 DNPH1, PDB entry 4p5d", "result": "1.5 µM (active)"}]}
{"smiles": "CC1(C)O[C@@H]2[C@H](O1)[C@@H](Cn1cc(CCCCC[C@@H]3SC[C@@H]4NC(=O)N[C@@H]43)nn1)O[C@H]2n1cnc2c(N)ncnc21", "values": [{"measurement": "Ki", "setting": "protein: Biotin ligase, PDB entry 3v7c", "result": "1.83 µM (active)"}]}
{"smiles": "O=C(N[C@@H](CCCCNC(=O)c1ccc(I)cc1)C(=O)O)N[C@@H](Cc1ccco1)C(=O)O", "values": [{"measurement": "Ki", "setting": "protein: Glutamate carboxypeptidase 2 GCPII, PDB entry 4oc3", "result": "0.0053 µM (active)"}]}
{"smiles": "O=C(N[C@@H](CCCCNC(=O)c1ccc(I)cc1)C(=O)O)N[C@H](C(=O)O)c1ccc(O)cc1", "values": [{"measurement": "Ki", "setting": "protein: Glutamate carboxypeptidase 2 GCPII, PDB entry 4oc5", "result": "0.085 µM (active)"}]}
{"smiles": "O=C(N[C@@H](CCCCNC(=O)c1ccc(I)cc1)C(=O)O)N[C@@H](Cc1ccncc1)C(=O)O", "values": [{"measurement": "Ki", "setting": "protein: Glutamate carboxypeptidase 2 GCPII, PDB entry 4oc4", "result": "0.105 µM (active)"}]}
{"smiles": "O=C(N[C@@H](CCCCNC(=O)c1ccc(I)cc1)C(=O)O)N[C@@H](C[C@H]1CO1)C(=O)O", "values": [{"measurement": "Ki", "setting": "protein: Glutamate carboxypeptidase 2 GCPII, PDB entry 4oc1", "result": "0.254 µM (active)"}]}
{"smiles": "C#CC[C@H](NC(=O)N[C@@H](CCCCNC(=O)c1ccc(I)cc1)C(=O)O)C(=O)O", "values": [{"measurement": "Ki", "setting": "protein: Glutamate carboxypeptidase 2 GCPII, PDB entry 4oc2", "result": "0.0053 µM (active)"}]}
{"smiles": "O=C(N[C@@H](CCCCNC(=O)c1ccc(I)cc1)C(=O)O)NC1(C(=O)O)CC1", "values": [{"measurement": "Ki", "setting": "protein: Glutamate carboxypeptidase 2 GCPII, PDB entry 4oc0", "result": "0.318 µM (active)"}]}
{"smiles": "CSCC[C@H](NC(=O)[C@H](CC(C)C)NC(=O)[C@H](CC(C)C)NC(=O)[C@@H]1CCCN1C(=O)[C@@H](N)Cc1cnc[nH]1)C(=O)N[C@@H](CCCNC(N)N)C(=O)N[C@@H](CC(C)C)C(=O)N[C@@H](CC(C)C)C(=O)N[C@@H](Cc1cnc[nH]1)C(=O)N[C@@H](Cc1cnc[nH]1)C(=O)N1CCC[C@H]1C(=O)N[C@@H](CO)C(=O)O", "note": "(H-HPLLM[Orn(CH(NH2)2)]LLHHPS-OH)", "values": [{"measurement": "Ki", "setting": "protein: Estrogen receptor beta, PDB entry 4j26", "result": "3.64 µM (active)"}]}
{"smiles": "CC(C)C[C@@H](CC(=O)NCC(=O)N[C@@H](CC(=O)O)C(=O)N[C@@H](C)C(=O)N[C@@H](Cc1ccccc1)C(=O)N[C@@H](CC(N)=O)C(=O)N[C@@H](CCCNC(N)N)C(N)=O)NC(=O)[C@H](CCCCN)NC(=O)[C@H]1CCC[C@@H]1NC(=O)[C@H](CC(C)C)NC(=O)[C@H]1CCC[C@@H]1NC(=O)[C@H](CCCNC(N)N)NC(=O)[C@H]1CCC[C@@H]1NC(=O)[C@H](C)NC(=O)[C@H]1CNC[C@@H]1N", "note": "(X1-A[X2][Orn(CH(NH2)2)][X2]L[X2]K[β3hL]GDAFN[Orn(CH(NH2)2)]-NH2)", "values": [{"measurement": "Ki", "setting": "protein: Apoptosis regulator Bcl-XL, PDB entry 3fdm", "result": "0.002 µM (active)"}]}
{"smiles": "CSCC[C@H](NC(=O)[C@H](CC(C)C)NC(=O)CNC(=O)[C@H](Cc1ccccc1)NC(=O)[C@H](Cc1ccccc1)NC(=O)[C@H](CCC(N)=O)NC(=O)[C@H](CCC(N)=O)NC(=O)[C@@H]1CCCN1C(=O)[C@H](CCCCN)NC(=O)[C@@H]1CCCN1C(=O)[C@@H](N)CCCNC(N)N)C(=O)O", "values": [{"measurement": "Ki", "setting": "protein: Substance-P receptor, PDB entry 2ks9", "result": "9020 µM (active)"}, {"measurement": "Ki", "setting": "protein: Substance-P receptor, PDB entry 2ksa", "result": "871 µM (active)"}, {"measurement": "Ki", "setting": "protein: Substance-P receptor, PDB entry 2ksb", "result": "754 µM (active)"}]}
{"smiles": "CC[C@H](C)[C@H](NC(=O)[C@H](CCCCN)NC(=O)[C@@H]1CCCN1C(=O)[C@@H](N)CCCNC(N)N)C(=O)N1CCC[C@H]1C(=O)N1CCC[C@H]1C(=O)O", "note": "(H-[Orn(CH(NH2)2)]PKIPP-OH)", "values": [{"measurement": "Ki", "setting": "protein: ANGIOTENSIN-CONVERTING ENZYME, ANCE, PDB entry 4aa2", "result": "107 µM (active)"}]}
{"smiles": "CC(C)C[C@H](NC(=O)[C@H](CS)NC(=O)[C@@H]1CCCN1C(=O)[C@@H](NC(=O)[C@@H]1CCCN1C(=O)[C@@H]1CCCN1C(=O)[C@H](CS)NC(=O)[C@H](Cc1ccc(O)cc1)NC(=O)[C@H](CC(N)=O)NC(=O)[C@@H](NC(=O)[C@H](CCC(N)=O)NC(=O)[C@H](CS)NC(=O)CN)C(C)C)C(C)C)C(N)=O", "note": "(H-GCQVNYCPPVPCL-NH2)", "values": [{"measurement": "Ki", "setting": "protein: urokinase-type plasminogen activator (uPA), PDB entry 4mny", "result": "1.96 µM (active)"}]}
{"smiles": "CC(C)C[C@H](NC(=O)[C@H](CC(C)C)NC(=O)[C@H](Cc1cnc[nH]1)NC(=O)[C@H](CCCNC(N)N)NC(=O)[C@H](CC(C)C)NC(=O)[C@H](CC(C)C)NC(=O)[C@H](CC(C)C)NC(=O)[C@@H]1CCCN1C(=O)[C@H](Cc1cnc[nH]1)NC(=O)[C@@H](N)CCCNC(N)N)C(=O)N[C@@H](CCC(N)=O)C(=O)N[C@@H](CC(N)=O)C(=O)O", "note": "(H-[Orn(CH(NH2)2)]HPLLL[Orn(CH(NH2)2)]HLLQN-OH)", "values": [{"measurement": "Ki", "setting": "protein: Estrogen receptor beta, PDB entry 4j24", "result": "0.05 µM (active)"}]}
{"smiles": "O=C(NCC1(C2NC(c3ccccc3)=CS2)CCOCC1)c1cccc(-c2noc(C(F)(F)F)n2)c1", "note": "(configuration not stated)", "values": [{"measurement": "Ki", "setting": "protein: HISTONE DEACETYLASE 7, PDB entry 3znr", "result": "0.036 µM (active)"}]}
{"smiles": "O=C(O)c1ccccc1Nc1ccccc1C(=O)O", "values": [{"measurement": "Ki", "setting": "protein: Anthranilate phosphoribosyltransferase, PDB entry 4ij1", "result": "4 µM (active)"}]}
{"smiles": "O=C(O)c1ccccc1C(=O)O", "values": [{"measurement": "Ki", "setting": "protein: Nicotinate-nucleotide pyrophosphorylase [carboxylating], PDB entry 4kww", "result": "2.8 µM (active)"}]}
{"smiles": "O=C(O)c1ccccc1Nc1cccc(Nc2ccccc2C(=O)O)c1C(=O)O", "values": [{"measurement": "Ki", "setting": "protein: Anthranilate phosphoribosyltransferase, PDB entry 4m0r", "result": "6.2 µM (active)"}]}
{"smiles": "Cc1ccc(Nc2ccccc2C(=O)O)c(C(=O)O)c1", "values": [{"measurement": "Ki", "setting": "protein: Anthranilate phosphoribosyltransferase, PDB entry 4gkm", "result": "6.8 µM (active)"}]}
{"smiles": "Cc1ccc(C(=O)O)c(Nc2c(C)cccc2C(=O)O)c1", "values": [{"measurement": "Ki", "setting": "protein: anthranilate phosphoribosyltransferase (AnPRT; trpD), PDB entry 4giu", "result": "4.7 µM (active)"}]}
{"smiles": "NC(=O)SCC(=O)Nc1ccccc1C(=O)O", "values": [{"measurement": "Ki", "setting": "protein: Human cathepsin K mutant C25S, PDB entry 4leg", "result": "28 µM (active)"}]}
{"smiles": "Nc1ccn([C@@H]2O[C@H](CO)[C@@H](O[P+](O)(O)O)[C@H]2O)c(=O)n1", "values": [{"measurement": "Ki", "setting": "protein: Bos taurus ribonuclease A, PDB entry 1rpf", "result": "103 µM (active)"}]}
{"smiles": "Nc1ccn([C@@H]2O[C@H](CO[P+](O)(O)O)[C@@H](O)[C@H]2O)c(=O)n1", "values": [{"measurement": "Ki", "setting": "protein: Bos taurus ribonuclease A, PDB entry 1rnm", "result": "844 µM (active)"}]}
{"smiles": "Nc1ccn([C@@H]2O[C@H](CO)[C@@H](O)[C@H]2O[P+](O)(O)O)c(=O)n1", "values": [{"measurement": "Ki", "setting": "protein: Bos taurus ribonuclease A, PDB entry 1jvu", "result": "7 µM (active)"}]}
